# Screens as filed in PubChem.
# FECH block: inhibitors of human ferrochelatase, primary screen, biochemical, purified FECH, Ni-mesoporphyrin absorbance | Ferrochelatase, mitochondrial (Homo sapiens), P22830 | Ni-mesoporphyrin absorbance 550 nm | calls only at 10 µM (by protocol) | hit rate 3.3% among 20,000 | AID 1671448, 2021;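 active = enzyme reaction rate more than 3 SD below the solvent-only control wells on the same plate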;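 note: lower slope than DMSO wells means FECH inhibition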
# Target sequence (P22830 whole entry, looked up): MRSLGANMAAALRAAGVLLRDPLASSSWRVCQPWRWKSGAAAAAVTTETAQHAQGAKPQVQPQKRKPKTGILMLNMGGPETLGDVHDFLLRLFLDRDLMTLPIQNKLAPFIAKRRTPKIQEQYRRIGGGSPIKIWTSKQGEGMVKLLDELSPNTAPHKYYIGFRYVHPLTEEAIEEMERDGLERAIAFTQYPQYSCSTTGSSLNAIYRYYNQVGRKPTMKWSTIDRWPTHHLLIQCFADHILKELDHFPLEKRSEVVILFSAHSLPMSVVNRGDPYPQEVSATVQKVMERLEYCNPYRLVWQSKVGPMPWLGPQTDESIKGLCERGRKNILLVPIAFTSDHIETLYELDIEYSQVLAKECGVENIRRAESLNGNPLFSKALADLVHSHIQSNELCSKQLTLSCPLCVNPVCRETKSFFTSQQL
# Active calls of the source: *; i = inactive; + = active, no number. The full list was thinned out, with hits kept by preference.
SMILES,FECH block
COc1ccccc1CNC(=O)CN(C)Cc1c(C)nn(C)c1C,i
CCOc1ccc(NC(=O)Nc2ccc(Sc3cc(CC)nc4nc(C)nn34)cc2)cc1,i
CCn1c(C2CCN(C(=O)c3cc(C(C)C)[nH]n3)CC2)n[nH]c1=O,i
CCc1cccc(C)c1NC(=O)c1nc2ccccc2n(C)c1=O,i
CCCn1c(CNS(=O)(=O)c2ccccc2F)nc2cccnc21,i
CCC(C)N(Cc1ccsc1)Cc1csc(C(C)=O)c1 (stereo not given),i
COc1ccc(CCC(=O)N2CCN(S(=O)(=O)c3cc4c5c(c3)CCN5C(=O)CC4)CC2)cc1,i
CC(C)C(NC1CSCCSC1)c1nccn1C (stereo not given),i
c1nc(NCc2ccsc2)c2[nH]cnc2n1,i
Cc1cc(N2CCCCC2)nc(N2CCN(S(=O)(=O)c3ccc(-c4ccccc4)cc3)CC2)n1,i
O=C(CN1C(=O)CC(c2ccc(Br)s2)=Nc2ccccc21)NCCC1=CCCCC1,i
Cc1ccc(C2=CC(c3c(F)cccc3Cl)n3nc(NC(=O)c4cccc(Cl)c4)nc3N2)cc1 (stereo not given),i
CCc1ccc(NC(=O)NCCn2c(-c3ccncc3)nc3cccnc32)cc1,i
O=C(Nc1nc2n(n1)C(c1ccccc1Cl)C=C(c1ccc(Cl)cc1)N2)c1ccco1 (stereo not given),+
Cc1cccc(CN2CCCN(CC(=O)Nc3ccc(C)c(F)c3)S2(=O)=O)c1,i
Cc1ccc(Cl)cc1NCc1cc(=O)n2[nH]c(-c3ccc(C(C)(C)C)cc3)nc2n1,+
Cc1cccc(N2CCN(C(=O)c3nc4ccccc4n(C)c3=O)CC2C)c1 (stereo not given),+
Cc1ccccc1-c1nc2nc(CN3CCC(C)CC3)cc(=O)n2[nH]1,i
Cc1cnn(Cc2ccccc2Cl)c1NC(=O)Cc1nonc1C,i
Cc1ccc(NC(=O)COc2ccccc2)cc1OCc1cc(=O)n2cccc(C)c2n1,+
NC(=O)COc1ccc(-c2nccn2Cc2ccc(F)cc2)cc1,i
Cn1c(=O)n(Cc2ccccc2F)c(=O)c2cnc(-c3cccs3)nc21,i
Cc1ccc(NC(=O)CNC(C)CN2CCOCC2)c(F)c1 (stereo not given),i
CCCc1cc(=O)n2[nH]c(CNc3ccc(C)c(Cl)c3)nc2n1,+
COC(=O)CN1CCN(C(=O)c2cnc(-c3ccccc3)nc2)C(C)C1=O (stereo not given),i
SMILES,FECH block
CCCc1cc(=O)n2[nH]c(CNc3cccc(C(F)(F)F)c3)nc2n1,+
Cc1ccc(CN2CCN(CC(=O)Nc3ccc(C)cc3)S2(=O)=O)cc1,i
CCOc1ccc(-c2cnc(-c3ccnc(CC)n3)[nH]2)cc1,i
COCCn1c(CNC(=O)Cc2ccccc2)nc2cccnc21,i
CCCc1cc(=O)n2[nH]c(CNc3ccc(OCC)cc3)nc2n1,i
CCc1c(C)nc2ncnn2c1Sc1ccc(NC(=O)c2cccc(OC)c2)cc1,i
CCC1=C(c2ccc(OC)cc2)S(=O)(=O)N(CC(=O)Nc2ccc(OC)c(OC)c2)C1=O,i
CCc1nc(OCC(=O)NCc2cccc(C)c2)c2c(C)c(C)oc2n1,i
c1cncc(-c2nc3c(c(NCCC45CCCN4CCC5)n2)CCNC3)c1,i
CCCNC(=O)c1[nH]cnc1C(=O)NC(c1ccccc1)c1ccccc1,i
CC(=O)N1CCc2c(sc(NC(=O)CCOc3ccccc3)c2-c2nc3ccccc3s2)C1,i
Cn1c(=O)c(C(=O)Nc2ccccc2Br)nc2ccccc21,i
CN(Cc1cccc2ncccc12)C(=O)c1ccc(C2CCCN2)s1 (stereo not given),i
Cc1cccc(C)c1NCc1cc(=O)n2[nH]c(-c3ccc(C(C)(C)C)cc3)nc2n1,+
CC(C)CC(=O)Nc1nc2n(n1)C(c1ccc(F)cc1)C=C(c1ccc(Cl)cc1)N2 (stereo not given),i
CCNS(=O)(=O)c1cc(C(=O)N2CCCC2)cs1,i
CCCc1c(C)nc2ncnn2c1Sc1ccc(NC(=O)Nc2ccc(OC)c(OC)c2)cc1,i
Cc1ccc(C2=CC(c3c(F)cccc3Cl)n3nc(NC(=O)c4ccc(Cl)cc4)nc3N2)cc1 (stereo not given),i
CCc1nc(OCC(=O)NCc2cccc(OC)c2)c2c(-c3ccc(F)cc3)noc2n1,+
CCOC(=O)CNS(=O)(=O)c1cc(N2C(=O)CCS2(=O)=O)ccc1C,+
Cc1ccc(NC(=O)c2nc3ccccc3n(C)c2=O)c(C)c1,i
Cc1cc(Nc2ccc(OC(=O)c3cccc(F)c3)cc2)n2nc(-c3cccnc3)nc2n1,i
O=C(CN1CCCN(Cc2cccc(Cl)c2)S1(=O)=O)Nc1cccc(Cl)c1,i
CC(=O)Nc1ccc(S(=O)(=O)N2CCN(Cc3nc4cccnc4n3-c3cc(C)cc(C)c3)CC2)cc1,i
CCOc1ccc(Nc2nc(N(CC)CCO)nc3c2cnn3-c2ccccc2)cc1,i
SMILES,FECH block
O=C(CCN1CCCO1)NCc1ccc2sccc2c1,i
COc1ccc(C(=O)N(Cc2nc3nc(C)cc(C)n3n2)c2cccc(C)c2)cc1OC,i
COc1ccc(Cl)cc1NC(=O)C1CC(=O)NC(Nc2ccc(F)cc2)=N1 (stereo not given),i
CC(C)Cn1c(CNS(C)(=O)=O)nc2cccnc21,+
CCN(Cc1ccncc1)C1CCCN(C(=O)c2ccn(C(C)(C)C)c2)C1 (stereo not given),i
CC(C)CCNC(=O)c1nc[nH]c1C(=O)N1CCC(O)(c2ccc(Cl)cc2)CC1,i
CCN(CC)C(=O)CCc1nc(-c2cc3ccc(C)cc3[nH]c2=O)no1,i
COc1ccc(NC(=O)CN2CCN(Cc3cccc(C)c3)S2(=O)=O)cc1Cl,+
O=S(=O)(c1ccc(F)c(Cl)c1)N1CCN(c2cc(-c3cccc(F)c3)ncn2)CC1,i
Cc1cccc(C(=O)Nc2cccc(OCc3cc(=O)n4ccc(C)cc4n3)c2)c1,i
CN1CCNC(=O)C12CCN(C(=O)CN1CCC(c3ccccc3)C1)CC2 (stereo not given),i
CC(C)(C)CNC(=O)c1[nH]cnc1C(=O)NCCc1c[nH]c2ccccc12,i
Cn1c(=O)c(C(=O)NCc2ccc3c(c2)OCO3)nc2ccccc21,i
C#CCN(C)C(=O)c1cc(C)c(C)c(S(N)(=O)=O)c1,i
COc1ccc(Nc2nc(N3CCN(C)CC3)nc3c2cnn3-c2ccccc2)cc1,i
CCc1cc(-c2nccn2CC2(c3ccccc3)CCOCC2)n[nH]1,i
COc1ccccc1NC(=O)CN1CCCN(Cc2cccc(C)c2)S1(=O)=O,+
COCC1(Cn2cnc(-c3ccccc3)c2-c2cccc3cnccc23)CC1,+
CCCNC(=O)NCc1cc(C)cc2c(C)c(CC)[nH]c12,i
CC(C)CCNC(=O)C1CCN(c2ccc(-c3ccccc3)nn2)CC1,i
Cc1cc(C)c2c(CC(=O)N3CCn4c(C(N)=O)cnc4C3)coc2c1C,i
CNC(=O)c1ccc(Cn2c(=O)c3cc(OC)c(OC)cc3n(CC(=O)NCC3CCCO3)c2=O)cc1 (stereo not given),+
CC(C)(C)CNC(=O)c1[nH]cnc1C(=O)NC1CCCCC1,i
CCOC(=O)c1ccccc1NC(=O)CN1CCN(Cc2ccc(F)cc2Cl)S1(=O)=O,+
